Entries with a potency or affinity are not part of this list.

The assay deals with Cryptococcus neoformans. The following applies: Concentration 32 ug.mL-1; ASSAY_TEST Inhibition of Fungal Growth; detection method Resazurin; Absorption (OD600-OD570); plate type 384well; NBS; CORNING #3640. Background: The colour change of resazurin is a common sign of viable cells or microbes.
As to `Cc1cccc(N(Cc2ccccc2F)S(=O)(=O)c2ccc3nncn3c2)c1`, the Inhibition (usually the drop in the measured response relative to a control, in per cent) is given as -7.87%.

`COc1ccc(-c2cc3c4nn(CC(=O)Nc5cc(OC)cc(OC)c5)c(=O)n4ccn3n2)cc1`: the Inhibition is -18.18%.

As for `O=c1c2sccc2n2c(=O)n(Cc3ccc(Br)cc3)nc2n1CCc1ccccc1`, the Inhibition is listed as -16.22%.

With `Cc1cc(Br)ccc1NC(=O)Cn1nc2c(Sc3cccc(F)c3)nccn2c1=O`, the Inhibition is -9.53%.

For the compound `Cc1ccc(NC(=O)Cn2nc3cc(C)nc(Nc4ccc(F)c(C)c4)n3c2=O)cc1`, the Inhibition was -5.79%.

Turning to `CCc1ccc(N(Cc2cccc(F)c2)S(=O)(=O)c2cccn3c(C)nnc23)cc1`, the Inhibition is reported as -10.22%.

As to `C=Cc1ccc(Cn2nc3c(=O)n(-c4cccc(Cl)c4C)ccn3c2=O)cc1`, the Inhibition is -8.23%.

Turning to `CCOc1ccc(-n2ccn3c(SCC(=O)Nc4ccc5c(c4)OCCO5)nnc3c2=O)cc1`, the Inhibition was -10.75%.

Regarding `COc1ccc(NC(=O)Cn2nc3c(Sc4ccccc4)nccn3c2=O)cc1Cl`, the Inhibition is 2.33%.

As for `O=C(Cn1nc2ccc(-c3ccccc3)nn2c1=O)Nc1cccc(Cl)c1`, the Inhibition is -15.44%.

As to `COc1ccc(N(Cc2ccccc2F)S(=O)(=O)c2ccc3nnc(C)n3c2)cc1`, the Inhibition was -2.71%.

`CCOC(=O)c1ccc(NC(=O)Cn2nc3ccc(-c4ccc(Cl)cc4)nn3c2=O)cc1`: the Inhibition is on record as -7.91%.

Take `COc1cccc(-n2ccn3c(SCc4cc(C)ccc4C)nnc3c2=O)c1`: the Inhibition was -5.92%.

Take `Cc1ccc(N(Cc2cccc(C)c2)S(=O)(=O)c2cccn3c(C)nnc23)cc1`: the Inhibition is reported as -6.62%.

Consider `COc1ccc(NC(=O)Cn2nc3c(SCc4ccc(Cl)cc4)nccn3c2=O)cc1`, for which the Inhibition is -4.83%.

Consider `N#Cc1ccc(NC(=O)Cn2nc3c(SC4CCCCC4)nccn3c2=O)cc1`, for which the Inhibition is -20.35%.

As for `CCOC(=O)c1ccc(NC(=O)Cn2nc3c(SC4CCCCC4)nccn3c2=O)cc1`, the Inhibition was -30.92%.

As for `O=C(Cn1nc2c(SC3CCCCC3)nccn2c1=O)N1CCN(c2ccccc2)CC1`, the Inhibition is on record as -1.45%.

As for `COc1cc(NC(=O)Cn2nc3ccc(SCc4ccc(Cl)cc4)nn3c2=O)cc(OC)c1`, the Inhibition is -31.85%.

Consider `COc1cc(NC(=O)Cn2nc3ccc(SC4CCCCC4)nn3c2=O)cc(OC)c1`, for which the Inhibition was -40.43%.

With `COc1ccc(Cl)cc1NC(=O)Cn1nc2c(Sc3ccc(C)cc3C)nccn2c1=O`, the Inhibition was -21.72%.

Consider `O=c1c2nn(Cc3ccccc3Cl)c(=O)n2ccn1-c1ccccc1`, for which the Inhibition is recorded as -8.76%.

For `Cc1ccc(C)c(NC(=O)Cn2nc3c(Sc4ccccc4)nccn3c2=O)c1`, the Inhibition is listed as -8.99%.

As to `Cc1oc(-c2cccc(Cl)c2)nc1CSc1nc2ccccc2n2c(C(C)C)nnc12`, the Inhibition is -17.47%.

With `COc1cccc(-n2ccn3c(SCC(=O)c4c[nH]c5ccccc45)nnc3c2=O)c1`, the Inhibition was -9.55%.

Consider `Cc1cc2nn(CC(=O)Nc3ccc(F)cc3)c(=O)n2c(Nc2ccccc2C)n1`, for which the Inhibition is reported as -11.54%.

Turning to `CCOC(=O)c1ccc(NC(=O)Cn2nc3c(N4CCOCC4)nccn3c2=O)cc1`, the Inhibition is recorded as -14.12%.

For the compound `COc1cc(OC)c(NC(=O)Cn2nc3ccc(Sc4ccc(C)cc4)nn3c2=O)cc1Cl`, the Inhibition is on record as -7.45%.

Regarding `O=C(CSc1nnc2c(=O)n(-c3ccc(F)c(F)c3)ccn12)c1ccccc1Cl`, the Inhibition is on record as -7.06%.

With `Cc1ccc(C)c(Cn2nc3n(CCC(C)C)c(=O)c4sccc4n3c2=O)c1`, the Inhibition is -24.6%.

Consider `Cc1ccc(-n2ccn3c(SCC(=O)N4CCN(c5ccc(F)cc5)CC4)nnc3c2=O)cc1C`, for which the Inhibition is -5.04%.

On to `CCc1nnc2ccc(S(=O)(=O)N(Cc3cccc(F)c3)c3ccc(OC)cc3)cn12`, for which the Inhibition was -10.67%.

For the compound `CC(C)c1nnc2c(=O)n(CC(=O)Nc3cccc(C#N)c3)c3ccccc3n12`, the Inhibition is given as -33.67%.

Consider `CCOc1ccc(NC(=O)Cn2nc3c4cc(-c5ccc(Cl)cc5)nn4ccn3c2=O)cc1`, for which the Inhibition was -14.66%.

As to `CCOc1ccc(NC(=O)Cn2nc3c(Oc4ccc(C)cc4)nccn3c2=O)cc1`, the Inhibition is recorded as -8.36%.

With `O=C(Cn1nc2c(SC3CCCCC3)nccn2c1=O)Nc1cccc(Br)c1`, the Inhibition is on record as -20.18%.

On to `O=S(=O)(c1cccn2cnnc12)N(Cc1cccc(Cl)c1)c1cc(F)cc(F)c1`, for which the Inhibition is on record as -7.91%.

As for `CCc1ccccc1Sc1nccn2c(=O)n(CC(=O)Nc3ccc(C)cc3C)nc12`, the Inhibition is recorded as -14.18%.

Consider `O=c1c2sccc2n2c(=O)n(Cc3c(F)cccc3Cl)nc2n1Cc1cccs1`, for which the Inhibition was -29.08%.

In the case of `COC(=O)c1ccc(NC(=O)CSc2nc3ccccc3n3c(C(C)C)nnc23)cc1`, the Inhibition is -21.14%.

The values above are taken from ChEMBL document CHEMBL4513146, “CO-ADD screening of Karazin Kharkiv National University (Ukraine) compounds”.
